Screens as filed in PubChem BioAssay.
The list is not random: actives were taken first. Their share in the collection is about 0.91%.
BLM helicase inh-1 = inhibitors of human Bloom syndrome helicase BLM; recombinant BLM DNA unwinding, fluorescence dequenching; Potency, µM (series often up to 56.1 µM), most hits filed as inhibitors; actives 0.2% (n = 350,000); note: nearly all actives have a fitted effect of over 35% in size
TRb SRC2 PPI = disrupts binding of human TR beta to SRC2. TRbeta-SRC2 peptide binding, fluorescence polarization; receptor liganded with 1 µM T3. Potency, µM (series often up to 106 µM), hits mostly inhibitors. actives 0.065% (n = 280,000). AID 1469; note: nearly all actives have a fitted effect of over 50% in size
Target sequence (P10828 whole entry, looked up): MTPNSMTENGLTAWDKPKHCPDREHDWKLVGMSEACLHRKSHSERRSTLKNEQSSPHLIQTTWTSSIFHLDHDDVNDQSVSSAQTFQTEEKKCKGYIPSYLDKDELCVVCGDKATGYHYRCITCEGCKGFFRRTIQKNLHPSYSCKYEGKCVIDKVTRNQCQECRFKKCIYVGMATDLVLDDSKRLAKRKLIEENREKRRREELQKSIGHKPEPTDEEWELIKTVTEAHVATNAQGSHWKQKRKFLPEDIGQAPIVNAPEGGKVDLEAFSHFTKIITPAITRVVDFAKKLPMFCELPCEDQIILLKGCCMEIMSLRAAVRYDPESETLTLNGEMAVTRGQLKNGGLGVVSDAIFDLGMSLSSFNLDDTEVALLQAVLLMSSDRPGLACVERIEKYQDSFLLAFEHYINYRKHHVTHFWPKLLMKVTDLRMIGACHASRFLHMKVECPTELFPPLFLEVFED
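Fluorescence polarization of 20 nM Texas Red SRC2 peptide with 0.6 uM human TRb ligand-binding domain, in Tris buffer with 1uM T3 and 5% DMSO. Incubated 5 hr ambient; normalized to unbound and bound controls.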
RECQ1 inh-1 = blocks DNA unwinding by human RECQ1 | P46063 | RECQ1 DNA unwinding, red fluorescence kinetic read | Potency, µM (series often up to 57.3 µM), hits mostly inhibitors | actives 0.54% (n = 240,000) | AID 2549; note: nearly all actives have a fitted effect of over 30% in size
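RECQ1T1 50 nM; forked duplex (20 bp + 30-nt ss tails) 200 nM, ATP 2 mM final; pH 8.0, 2 mM MgCl2, 2.5 ug/ml poly(dI-dC); 15 min compound preincubation; discontinuous kinetic read over 2 h at RT.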
APE1 inh-1 = APE1 (human) endonuclease inhibition. P27695. recombinant APE1, TAMRA/BHQ-2 abasic DNA cleavage fluorescence. Potency, µM (top dose mostly 65.8 µM), usual class: inhibitors. actives 0.35% (n = 350,000); note: nearly all actives have a fitted effect of over 55% in size
Target sequence (P27695 whole entry, looked up): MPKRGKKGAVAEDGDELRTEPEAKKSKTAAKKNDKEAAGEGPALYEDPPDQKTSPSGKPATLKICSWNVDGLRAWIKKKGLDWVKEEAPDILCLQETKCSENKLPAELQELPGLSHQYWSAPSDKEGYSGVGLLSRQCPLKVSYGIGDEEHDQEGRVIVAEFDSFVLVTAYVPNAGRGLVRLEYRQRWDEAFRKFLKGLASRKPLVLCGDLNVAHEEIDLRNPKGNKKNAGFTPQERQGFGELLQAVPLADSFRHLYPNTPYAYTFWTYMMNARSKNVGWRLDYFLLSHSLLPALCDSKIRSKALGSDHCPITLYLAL
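Measures dequenching upon AP-site incision of a 5'-TAMRA/3'-BHQ-2 THF-containing duplex, 50 nM; human APE1 0.75 nM after 15 min room-temperature exposure to compound; kinetic three-point read at one-minute spacing.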
WRN helicase inh-1 = blocks human WRN helicase; WRN helicase unwinding, fluorescent forked duplex, kinetic; Potency, µM (titrated, usually from 114 µM), usual class: inhibitors; actives 0.46% (n = 360,000); Q14191; AID 651768; note: nearly all actives have a fitted effect of over 55% in size
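Screening of the MLSMR collection measured strand separation of a quenched forked DNA duplex (100 nM) by 20 nM WRN with 2 mM ATP, all final. Compounds were preincubated with enzyme 15 min at room temperature.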
TR SRC2 fluor cs = alters Texas Red total fluorescence, flagging assay interference | TRb/SRC2 Texas Red total fluorescence interference | Potency, µM (doses to about 106 µM) | actives 0.29% (n = 280,000); active = well fitted curve in either direction with a large enough effect; inconclusive = small, poorly fitted or top-dose-only effect
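Human TRβ ligand-binding domain (0.6 uM) and Texas Red SRC2 peptide (20 nM) in Tris buffer with 1 uM T3 and 5% DMSO were incubated with pinned compound for 5 hr at ambient temperature. Total fluorescence was computed as S + 2P (555/632 nm).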
DNA dye displace = displaces fluorescent dye from DNA, flagging APE1 artifacts; actives 7% (n = 480); Potency, µM (doses to about 28.5 µM), hits mostly inhibitors; DNA fluorescent dye displacement counterscreen, fluorescence; shares compounds with APE1 inh-1;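 note: loss of thiazole orange fluorescence as the dye is displaced from duplex DNA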
Endo IV inh = blocks E. coli endonuclease IV DNA cleavage. E. coli Endo IV, fluorogenic AP-site DNA cleavage. Potency, µM (highest dose often 27.1 µM), most hits filed as inhibitors. shares compounds with APE1 inh-1. actives 4% (n = 560)
APE1 inh-2 = confirmation of inhibitors of human APE1 endonuclease; AID 2572; Potency, µM (highest dose often 57.1 µM), usual class: inhibitors; shares compounds with APE1 inh-1; purified APE1, fluorogenic abasic-site DNA cleavage; actives 44% (n = 750); note: nearly all actives have a fitted effect of over 30% in size
APE1 FP = compounds that displace a DNA probe from human APE1. actives 7% (n = 480). Potency, µM (top dose mostly 28.5 µM), hits mostly inhibitors. APE1 binding to TAMRA-labelled double-stranded DNA, fluorescence polarization displacement. shares compounds with APE1 inh-1
RECQ1 inh conf = confirmation of human RECQ1 helicase inhibitors. Potency, µM (top dose mostly 229 µM), hits mostly inhibitors. shares compounds with RECQ1 inh-1. actives 28% (n = 610). RECQ1 helicase DNA unwinding, fluorescence; note: nearly all actives have a fitted effect of over 45% in size
RECQ1 ADP FP = counter-screen for RECQ1 inhibitors: ADP displacement | shares compounds with RECQ1 inh-1 | ADP fluorescence polarization displacement counterscreen | Potency, µM (titrated, usually from 228 µM), most hits filed as inhibitors | actives 27% (n = 530); note: nearly all actives have a fitted effect of over 45% in size
RECQ1 inh-2 = confirmation of human RECQ1 helicase inhibitors | shares compounds with RECQ1 inh-1 | recombinant RECQ1 DNA unwinding, red fluorescence | Potency, µM (top dose mostly 119 µM), actives largely listed as inhibitors | actives 15% (n = 1,100); note: nearly all actives have a fitted effect of over 50% in size
WRN helicase inh-2 = confirmation of human WRN helicase inhibitors; actives 63% (n = 610); AID 720497; WRN helicase DNA unwinding, fluorescence kinetic; Potency, µM (highest dose often 57.1 µM), actives largely listed as inhibitors; shares compounds with WRN helicase inh-1; note: nearly all actives have a fitted effect of over 65% in size
TO displacement = DNA binding via thiazole orange displacement; shares compounds with WRN helicase inh-1; thiazole orange DNA binding displacement, fluorescence; Potency, µM (top dose mostly 57.1 µM), actives largely listed as inhibitors; actives 10% (n = 610); AID 720499;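 note: drop in dye fluorescence marks compound binding to DNA; nearly all actives have a fitted effect of over 60% in size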
BLM helicase inh-2 = blocks human BLM helicase in WRN counterscreen; shares compounds with WRN helicase inh-1; Potency, µM (series often up to 57.1 µM), hits mostly inhibitors; actives 60% (n = 610); Recombinant BLM helicase DNA unwinding, red fluorescence; note: nearly all actives have a fitted effect of over 60% in size
Of the large screens only hits and unclear results are named; the others gave an inactive call (follow-up assays come after a bar, where shown); ! = a repeat was not active; [ ] = remark or other dose. Unless noted, calls come from the whole dose curve; as a rule, active = well fitted curve in the direction sought with a large enough effect; inconclusive = small, poorly fitted or top-dose-only effect, or another doubt; inactive = no such curve, though single readings can be large; an effect the other way counts as inactive or inconclusive.

Cn1c(=O)c(NC2CCCCC2)c2c3c(cccc31)C(=O)c1ccccc1-2	none
Cc1ccc2c(=O)c3ccccc3n(CCCN)c2c1C	RECQ1 inh-1 32µM!, APE1 inh-1 4.5µM! (no result: WRN helicase inh-1) | DNA dye displace 14µM | Endo IV inh inactive | APE1 inh-2 8.9µM | APE1 FP inactive | RECQ1 inh-2 18µM
Cc1ccc(S(=O)(=O)c2cnc(SCC(=O)Nc3cc(C)cc(C)c3)nc2N)cc1	TR SRC2 fluor cs inconclusive (no result: RECQ1 inh-1, APE1 inh-1, WRN helicase inh-1)
CCNc1ccc2noc3c2c1C(=O)c1ccccc1-3	BLM helicase inh-1 25µM, TRb SRC2 PPI 14µM, RECQ1 inh-1 3.5µM, APE1 inh-1 3.2µM, WRN helicase inh-1 4.2µM, TR SRC2 fluor cs 45µM[fluorescent] | DNA dye displace inactive | Endo IV inh 13µM | APE1 inh-2 14µM | APE1 FP 0.79µM | WRN helicase inh-2 3µM | TO displacement inactive | BLM helicase inh-2 7.6µM
O=C1/C(=C\c2ccco2)SC(=S)N1c1ccc(O)cc1	none
Cc1ccc(Nc2ccc(N)cc2S(=O)(=O)O)cc1	RECQ1 inh-1 inconclusive, APE1 inh-1 inconclusive | RECQ1 inh-2 inactive
CC(C)(C)n1ncc2c(=O)n(Cc3cccc(-c4cccs4)c3)cnc21	none (no result: BLM helicase inh-1, TRb SRC2 PPI, RECQ1 inh-1, WRN helicase inh-1, TR SRC2 fluor cs)
Cc1cc(O)c(Oc2cc(C)cc(O)c2O)c(O)c1	RECQ1 inh-1 13µM, APE1 inh-1 10µM, WRN helicase inh-1 28µM | DNA dye displace inactive | Endo IV inh inactive | APE1 inh-2 inconclusive | APE1 FP inactive | RECQ1 inh-2 inconclusive | WRN helicase inh-2 19µM | TO displacement inactive | BLM helicase inh-2 22µM
CC(C)(C)OC(=O)N1CC23CC(c4ccc(F)cc4)C(CC2S1(=O)=O)O3 (stereo unspecified)	none (no result: WRN helicase inh-1)
CC1(C)CCCN(C(=O)c2coc(=O)c(Br)c2)C1	RECQ1 inh-1 11µM, APE1 inh-1 4µM, WRN helicase inh-1 18µM | APE1 inh-2 1.3µM | RECQ1 inh conf 20µM | RECQ1 ADP FP inactive | WRN helicase inh-2 1.9µM | TO displacement inconclusive | BLM helicase inh-2 0.48µM
O=C(CCS(=O)(=O)c1ccc(Br)cc1)NCc1ccco1	none (no result: TRb SRC2 PPI, RECQ1 inh-1, TR SRC2 fluor cs)
Cc1cc(=O)n2[nH]c(-c3ccsc3-n3c(C)ccc3C)cc2n1	BLM helicase inh-1 7.9µM, RECQ1 inh-1 8.9µM, APE1 inh-1 3.5µM, WRN helicase inh-1 inconclusive | DNA dye displace inactive | Endo IV inh inactive | APE1 inh-2 inconclusive | APE1 FP inactive | RECQ1 inh conf 50µM | RECQ1 ADP FP 32µM | RECQ1 inh-2 inconclusive
O=C1CCCC2=C1C(c1ccco1)Nc1ccc3ccccc3c12 (stereo unspecified)	RECQ1 inh-1 10µM, APE1 inh-1 14µM, WRN helicase inh-1 18µM | DNA dye displace inactive | Endo IV inh inactive | APE1 inh-2 4µM | APE1 FP inconclusive | RECQ1 inh conf 25µM | RECQ1 ADP FP 50µM | RECQ1 inh-2 16µM | WRN helicase inh-2 15µM | TO displacement inactive | BLM helicase inh-2 3µM
Cc1c2c(c(O)c3c(O)cccc13)C(=O)O[C@H]2C1C(N(C)C)C(O)=C(C(N)=O)C(=O)[C@H]1O (stereo partly specified)	BLM helicase inh-1 18µM, TRb SRC2 PPI inconclusive, RECQ1 inh-1 3.2µM, APE1 inh-1 2µM, TR SRC2 fluor cs 22µM[quencher] (no result: WRN helicase inh-1) | DNA dye displace 10µM | Endo IV inh inactive | APE1 inh-2 1.4µM | APE1 FP 2.2µM | RECQ1 inh conf 40µM | RECQ1 ADP FP 16µM | RECQ1 inh-2 inconclusive
O=C1/C(=C/C=C/c2ccco2)SC(=S)N1c1ccc(O)cc1	BLM helicase inh-1 inconclusive, RECQ1 inh-1 11µM, APE1 inh-1 7.9µM, WRN helicase inh-1 32µM | DNA dye displace inconclusive | Endo IV inh inactive | APE1 inh-2 inconclusive | APE1 FP inactive | RECQ1 inh conf inconclusive | RECQ1 ADP FP inactive | WRN helicase inh-2 12µM | TO displacement inconclusive | BLM helicase inh-2 8.6µM
CC(=O)Nc1ccc2c(COC(=O)CC3Sc4ccccc4NC3=O)cc(=O)oc2c1 (stereo unspecified)	RECQ1 inh-1 inconclusive, APE1 inh-1 inconclusive, WRN helicase inh-1 inconclusive | APE1 inh-2 35µM | RECQ1 inh-2 inconclusive
COC(=O)c1cn(C)c2ccc(S(=O)(=O)N3CCCC3)cc2c1=O	RECQ1 inh-1 inconclusive | RECQ1 inh-2 inactive
COc1cccc(C(=O)Nc2ccc3oc(-c4cccc5c(Br)cccc45)nc3c2)c1	none (no result: RECQ1 inh-1, APE1 inh-1, WRN helicase inh-1)
